DAX1 inh-1 = blocks DAX1 repression of SF-1 activated StAR promoter. HEK293T StAR-luciferase reporter, SF-1/DAX-1 repression relief. inhibition, % at 6.8 µM. 370,000 compounds, 1.1% hits;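 active = inhibition above the mean over all tested compounds plus 3 SD, cut at about 3.6% in these data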;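 note: 0% = DAX-1 cells with DMSO and 100% = cells lacking DAX-1 with DMSO; higher inhibition means more luminescence from relief of DAX-1 repression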
ssDAF-12 act = S. stercoralis DAF-12 activation, primary screen; HEK293 ssDAF-12/GRIP1 lit1-tk-luc reporter, luminescence; % of 3 µM dafachronic acid response; activation, % at 6.8 µM; 370,000 compounds, 1% hits; AID 652126;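 active = activation above the mean over all tested compounds plus 3 SD, cut at about 0.9% in these data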;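 note: 0% = DMSO-only wells and 100% = 3 µM delta7-dafachronic acid wells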
hcDAF-12 act = activators of H. contortus DAF-12 nuclear receptor; HEK293 hcDAF-12 lit1-tk-luc reporter, luminescence; 0% DMSO, 100% Δ7-dafachronic acid; 370,000 compounds, 1.4% hits; activation, % at 6.8 µM;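 active = activation above the mean of all tested compounds plus 3 SD, cut at about 5.5% in these data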;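 note: 100% = response to 3 µM Δ7-dafachronic acid high control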
DAX1 inh-2 = inhibitors of human orphan nuclear receptor DAX1 (NR0B1); HEK293 Gal4-DAX1 luciferase reporter, luminescence; inhibition, % at 6.75 µM; 340,000 compounds, 0.99% hits;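 active = inhibition above the mean over all tested compounds plus 3 SD, cut at about 4.2% in these data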;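 note: 0% = DAX1-transfected cells with DMSO and 100% = empty-vector control cells with DMSO; inhibition shows as a rise in luminescence from relieved DAX1 repression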
Target sequence (P51843 207-470 limits assumed): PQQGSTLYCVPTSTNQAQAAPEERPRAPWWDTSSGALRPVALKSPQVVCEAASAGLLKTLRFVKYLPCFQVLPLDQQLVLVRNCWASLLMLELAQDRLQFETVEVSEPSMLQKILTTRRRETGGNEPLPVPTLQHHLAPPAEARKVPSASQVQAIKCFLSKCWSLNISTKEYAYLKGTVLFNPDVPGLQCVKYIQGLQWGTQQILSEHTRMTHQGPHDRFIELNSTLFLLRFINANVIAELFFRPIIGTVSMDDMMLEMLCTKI
hgDAF12 agonist = hgDAF-12 agonism, primary luciferase screen; 370,000 compounds, 1.8% hits; AID 687014; HEK293 GAL4-hgDAF12 UAS-luciferase reporter, agonist luminescence; normalized to butyrate control; activation, % at 6.8 µM;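 active = activation above a cutoff set at the mean of all screened compounds plus 3 SD, cut at about 10% in these data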;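 note: 0% = DMSO wells and 100% = sodium butyrate wells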
Starred values were filed as active, the others as inactive; . = no result given. The list is not random: actives were taken first. Their share in the collection is about 4.1%.

SMILES | DAX1 inh-1 | ssDAF-12 act | hcDAF-12 act | DAX1 inh-2 | hgDAF12 agonist
CCCCc1ccc(-c2nc(-c3ccncc3)no2)cc1 | 2 | 0 | 0 | 1 | 7
Cc1ccc(C(=O)CC(=O)c2cc(Cl)ccc2O)cc1 | 3 | 1.1* | 3 | 2 | 9
CCN(CC)c1ccc(NC(=O)c2ccco2)cc1 | 4.1* | 0 | 4 | 1 | 13*
CN(CCOc1ccc(Cl)cc1)CC(=O)Nc1ccc(OC(F)F)cc1 | 0 | -1 | -1 | 2 | 0
COC(=O)/C=C1\OC(C)c2ccccc21 (stereo unspecified) | 1 | 1.2* | 3 | . | -3
CCOC(=O)CSc1nc2cc3c(cc2cc1C)OCO3 | 0 | 0 | 0 | 0 | -3
CCCCN(C(=O)C1CC(=O)N(c2ccc(OC)cc2OC)C1)c1c(N)n(CC(C)C)c(=O)[nH]c1=O (stereo unspecified) | 1 | -1 | 0 | 1 | 0
COc1ccc2[nH]c3c(=O)n(CCCN4CCOCC4)cnc3c2c1 | 0 | -1 | -1 | 6.2* | -1
O=C1NCC(CN(c2ccccc2)c2ccccc2)O1 (stereo unspecified) | -1 | -1 | -2 | 6.7* | -1
COC(=O)c1cnn(-c2ccccc2)c1C(OC)OC | 0 | -1 | 0 | 4.5* | 1
COc1cc(OC)cc(C(=O)Nc2ccc3c(c2)n(C)c(=O)n3C)c1 | 0 | 0 | -1 | 1 | -2
O=C(c1ccc2c(c1)OCO2)N1CCC2(CC1)Oc1ccc(Cl)cc1C(=O)C21CC(c2ccc(Cl)cc2)=NO1 (stereo unspecified) | 0 | -1 | -1 | . | 0
Cc1cc(C)c2nc(N)sc2c1 | 0 | -1 | 3 | -1 | 3
Cc1nc2c(ccc3nc(NC(=O)C(c4ccccc4)c4ccccc4)sc32)s1 | 0 | 2.5* | 5 | -1 | 0
O=C(NC(=S)Nc1ccc2c(c1)OCCO2)c1ccco1 | 2 | 0 | 4 | 4.5* | 11*
CCOC(=O)c1c(NC(=O)c2nn(CC)cc2Br)sc(C)c1C | 0 | -1 | 3 | -1 | 0
Cc1ccc(C=Nc2ccccc2C(N)=O)cc1 | 0 | 0 | 5.9* | 1 | 12*
O=C(c1cccs1)c1coc2ccc(O)cc12 | 1 | -1 | 2 | 4 | 12*
Cc1sc2nc(CN3CCOCC3)nc(NS(=O)(=O)c3ccc4c(c3)OCCO4)c2c1C | 0 | 0 | 1 | -1 | 0
CCCNC(=O)c1cc(-c2ccc3c(c2)OCO3)on1 | 3 | 0 | 2 | 0 | 11*
C#CCCCN([C@H](C(=O)OC)C(C)C)S(=O)(=O)c1ccc(F)cc1Br | 0 | -1 | 1 | . | 0
CCC1CCCCN1CCCNC(=O)Cn1cc2c(n1)-c1c(oc(C(=O)N3CCCC3)c1C)CC2 (stereo unspecified) | 0 | -1 | -1 | 1 | 1
CCOC(=O)c1nn(-c2ccc([N+](=O)[O-])cc2)cc1O | 2 | -1 | 0 | 2 | 2
O=C(CCC1CCN(Cc2ccccc2Cl)CC1)NC1CC1 | 0 | -1 | -1 | -1 | 0
Cc1occc1-c1nc(-c2ccccn2)no1 | 3 | 1 | 6.0* | -1 | 11*
SMILES | DAX1 inh-1 | ssDAF-12 act | hcDAF-12 act | DAX1 inh-2 | hgDAF12 agonist
C#CCNC(=O)C[C@H]1C(=O)N(CCc2ccc(Cl)cc2)C2=CCCC[C@@]21C(=O)OCC | -2 | -2 | -5 | . | -2
COc1ccc(S(=O)(=O)Cc2ccc(C(=O)NCCCN3CCc4ccccc4C3)o2)cc1 | 0 | 3.5* | 5.8* | 2 | 3
NC1=NC(=O)/C(=C/C=C/c2cccs2)S1 | 0 | 0 | 1 | 4.8* | 5
Cc1ccsc1/C=N\NC(=O)c1ccc2c(c1)OCO2 | 4.0* | -1 | 4 | 2 | 10
O=C(O)Cn1c(SCc2cccc3ccccc23)nc2ccccc21 | 0 | 0 | 6.1* | 0 | 1
CC1(C)CC(=O)C=C(C#CC2CC2)C1 | 1 | -1 | -1 | . | 4
CC(C)CN1C[C@@H]2CSCCS(=O)(=O)N2C1=O | -2 | 0 | 0 | . | -1
COc1ccc(C2c3[nH]c4ccccc4c3C[C@H]3C(=O)N(c4ccccc4C(=O)NCCN4CCOCC4)C(=O)N23)cc1 (stereo partly specified) | 0 | 0 | 2 | -1 | 0
COC(=O)c1cc(C)sc1NC(=O)CSc1ncccn1 | 0 | -1 | -1 | 1 | -1
Cc1sc2nc(COC(=O)CNC(=O)c3ccc(F)cc3Cl)[nH]c(=O)c2c1C | -1 | -1 | -1 | . | 0
COc1ccc(C)cc1NC(=O)c1cc2ccccc2o1 | 0 | 1.6* | 6.0* | 2 | 5
Cn1nccc1C(=O)N/N=C/c1cccnc1 | 0 | 0 | 2 | 4.3* | 2
O=C1C(Cl)=C(N2CCOCC2)C(=O)N1CCc1ccccc1 | 1 | 0 | 4 | 2 | 11*
N#Cc1ccc(CO/N=C/c2ccccc2)cc1 | 0 | -1 | 1 | 1 | 7
CC1=NN(c2ccccc2C)C(=O)C1 | 0 | 1.9* | 0 | 1 | 0
CCN(CC(=O)Nc1c(F)cccc1F)C(=O)C1COc2ccccc2O1 (stereo unspecified) | 2 | -1 | -2 | 0 | -1
N=c1oc2ccc3ccccc3c2cc1-c1nc(-c2ccccc2)cs1 | 1 | 0 | 6.2* | 1 | 1
Cc1ccc(OCCCC(=O)NC2CCCCC2)cc1 | 0 | -1 | -3 | 5.0* | 1
COC(=O)[C@H](C(C)C)N1Cc2nnn(CC3CCCCC3)c2-c2cc(F)ccc2S1(=O)=O | -1 | -2 | -3 | . | 1
O=C(O)CC1(c2ccccc2)C(=O)c2ccccc2C1=O | 0 | -1 | -1 | 0 | -1
Cc1ccc(C(=O)C2CCN(S(=O)(=O)c3ccc(C(=O)O)cc3)CC2)cc1 | 0 | -1 | 5 | -2 | -2
Cn1cc([N+](=O)[O-])c(C(=O)NCc2cc3ccccc3[nH]2)n1 | 1 | 1.8* | 3 | 1 | 3
O=C(CSc1ncccn1)NCc1cccc(Cl)c1 | 0 | -1 | 4 | 1 | 12*
c1ccc(-c2ccc(CNc3nc(-c4ccccn4)nnc3-c3ccccc3)cc2)cc1 | . | -2 | -5 | . | -11
COc1cc2ccccc2cc1C(=O)Nc1ccc(O)cc1 | 2 | 1.4* | 4 | 4.4* | 7
COC(=O)[C@]12CCCCC=C1N(Cc1ccc(OC)cc1)C(=O)[C@@H]2CC(=O)NCC12CC3CC(CC(C3)C1)C2 | 0 | -1 | -2 | . | 2
Cc1cccnc1NC(=S)Nc1ccc(Br)cc1Cl | 4 | 0 | 3 | 6.7* | 12*
CC(=O)Nc1ccc(CCc2nc3ccccc3[nH]2)cc1 | 0 | -1 | 1 | 1 | -2

Source: PubChem (The Scripps Research Institute Molecular Screening Center)
